# Out of some 190,000 compounds screened, about 1,600 (0.84%) were called active.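 The calls were made as follows: active = inhibition above a set limit, derived from the sample mean plus 3 SD (cut at about 45% in these data); inconclusive = one replicate passes the limit while the other fails; inactive = the rest.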 The sample as a whole holds a higher share of actives than the screen did.
# Assay: APP 5'UTR translational reporter suppression – APP 5'UTR luciferase, SH-SY5Y cells, primary screen (AID 1285)
# Conditions: SH-SY5Y APP 5'UTR-luciferase reporter, luminescence; at 2 µM; hits give high values
row,Compound,inhibition
1,O=c1[nH]n(-c2cccc(Cl)c2)c2ncccc12,-4.8% (inactive)
2,Cc1ccc(Oc2ccc(N)cc2)cc1,3.7% (inactive)
3,O=c1c2cc3c(=O)n(CC4CCCO4)c(=O)c3cc2c(=O)n1CC1CCCO1 (stereo unspecified),-21.8% (inactive)
4,Cc1ccc(C(=O)NC(C)c2ccccc2)cc1Br (stereo unspecified),25.6% (inactive)
5,Cc1c(Cl)c([N+](=O)[O-])nn1CCCC(=O)Nc1cc(Cl)ccc1Cl,-6.1% (inactive)
6,COc1ccc(C(CCNCc2ccccc2F)c2ccc(F)cc2)cc1 (stereo unspecified),50.4% (active)
7,Cc1ccc(C(C)C)cc1OCCN1CCCC1,-3.6% (inactive)
8,CCN(Cc1ccccc1)S(=O)(=O)c1cc(C(=O)O)ccc1OC,-51.9% (inactive)
9,CCOC(=O)C(NC(=O)CC(C)C)(Nc1sc2c(c1C(N)=O)CCCC2)C(F)(F)F (stereo unspecified),5.1% (inactive)
10,Oc1ccc(/C=N/N(Cc2ccccc2)c2ccccc2)cc1,-13.4% (inactive)
11,COc1cc2nc(CN(C)Cc3ccc(F)cc3)[nH]c(=O)c2cc1OC,-10.3% (inactive)
12,CCn1c(CNC(=O)c2ccc(OC)c(OC)c2)nnc1SCC(=O)Nc1ccccc1,45.9% (active)
13,O=C(Nc1ccon1)c1sc2ccccc2c1Cl,-68.6% (inactive)
14,O=c1c([N+](=O)[O-])cccn1Cc1ccc(F)cc1Cl,-2.2% (inactive)
15,COc1cc(OC)cc(C(=O)N[C@H](C(=O)Nc2nc3ccccc3[nH]2)C(C)C)c1,94.9% (active)
16,Cc1ccc(CCN2CC(C(=O)O)CC2=O)cc1 (stereo unspecified),-6.2% (inactive)
17,COc1ccc(C(=O)C[n+]2ccc(N)c(C)c2C)cc1,6.8% (inactive)
18,Cc1cc(Oc2ccc(Cl)cc2)nc(SCC(=O)c2ccccc2)n1,-11.5% (inactive)
19,Clc1cccc(CN2COc3c(cc(Cl)c4cccnc34)C2)c1,74.6% (active)
20,COc1ccccc1NC(=O)C1=C(C)Nc2nc3ccccc3n2C1c1cccs1 (stereo unspecified),91% (active)
21,CCOC(=O)CSC1=C(C#N)C(c2sccc2C)CC(=O)N1 (stereo unspecified),93.4% (active)

row,Compound,inhibition
1,C/C(Cn1nnc2ccccc21)=N\OC(=O)c1cc(F)c(F)cc1Cl,-4.6% (inactive)
2,O=C(COc1cc(Cl)c(Cl)cc1Cl)NC(=O)NC1CCCC1,45.2% (active)
3,C=CCn1c(SCc2ccc(Cl)c(Cl)c2)nnc1C(CO)NC(=O)c1ccc(OC)cc1 (stereo unspecified),-13.3% (inactive)
4,Cc1ccc(-c2nn(-c3ccccc3)cc2/C=N/NC(=O)c2ccc3c(c2)OCO3)cc1,4.8% (inactive)
5,O=C(N/N=C/c1ccc2c(c1)OCO2)c1ccc(Cn2cc([N+](=O)[O-])cn2)o1,-17.9% (inactive)
6,COC(=O)c1cc2c(ccn2C)n1C,-10.6% (inactive)
7,COc1ccc(N2CCN(C(=O)c3ccc4c(Cl)c5c(nc4c3)CCCC5)CC2)cc1,-5.5% (inactive)
8,Cc1ccc(OCC(=O)N/N=C/c2ccncc2)cc1,0.8% (inactive)
9,Cc1nn(C)c(C)c1S(=O)(=O)N1CCC(CO)(Cc2ccc(Cl)cc2)CC1,26.8% (inactive)
10,COc1ccccc1OCCOc1ccc(/C=N/n2cnnc2)cc1,8.5% (inactive)
11,CCCCCCCCCCOC(=O)C[N+](C)(C)CC1CCCCC1O (stereo unspecified),-4.7% (inactive)
12,Cc1cc(C)n(CC(O)CN(c2ccccc2)S(=O)(=O)c2ccc3ccccc3c2)n1 (stereo unspecified),1.9% (inactive)
13,COc1ccc(NC(=S)Nc2ccccc2Cl)cn1,-6.6% (inactive)
14,Cc1ccc(C(=O)OC2CCCN(C)C2)cc1 (stereo unspecified),5.1% (inactive)
15,O=C(Nc1ccccc1C(=O)O)c1cc(S(=O)(=O)N2CCCCC2)cs1,-13.4% (inactive)
16,COC(=O)CNC(=O)c1ccccc1F,-10.5% (inactive)
17,CN1CCCN(C(=O)C2CCCCC2)CC1,4.4% (inactive)
18,CNc1ccc(NC(C)=O)cc1[N+](=O)[O-],-17.6% (inactive)
19,Cc1cc(N2CCN(C)CC2)nc2ccc(NC(=S)N3CCOCC3)cc12,-5.6% (inactive)
20,CCOC(=O)c1[nH]c2c(c1C)C(=O)CC(c1ccc(N(C)C)cc1)C2 (stereo unspecified),-13.3% (inactive)
21,O=C(CN1CCCCC1)Nc1ccccc1Cl,17.7% (inactive)

row,Compound,inhibition
1,CC(=O)Nc1ccc(NC(=O)COc2ncnc3ccccc23)cc1,0.3% (inactive)
2,CCOC(=O)c1ccc(N2C(=O)CC(N3CCN(C(=O)c4ccccc4)CC3)C2=O)cc1 (stereo unspecified),-5.3% (inactive)
3,COc1ccc(Cc2nnc(N/N=C/c3ccccc3O)[nH]c2=O)cc1OC,85.9% (active)
4,Cc1ccc(/C=N\n2c(-c3ccccc3)n[nH]c2=S)s1,-4% (inactive)
5,COC(=O)c1ccc(CSc2nnc(N)s2)o1,-10.2% (inactive)
6,Cc1ccc(S(=O)(=O)N(CC(=O)NN=C2CCN(C)CC2)c2ccc(F)cc2)cc1,-21% (inactive)
7,O=C(NCc1ccco1)C(=O)c1cn(CC(=O)N2CCCCCC2)c2ccccc12,-1.5% (inactive)
8,CC1CC(C)CN(C(=O)CSc2ccsc2[N+](=O)[O-])C1 (stereo unspecified),-3.7% (inactive)
9,Cc1cc(-c2n[nH]c(=S)n2/N=C/C(Br)=C/c2ccccc2)n[nH]1,83.5% (active)
10,NS(=O)(=O)c1ccc(NC(=O)COC(=O)c2ccc(Cl)nc2)cc1,-14.1% (inactive)
11,CN(C(=O)CSc1nnc(N)s1)c1c(N)n(Cc2ccccc2)c(=O)[nH]c1=O,-12.7% (inactive)
12,COc1ccc(NC(=O)/C(Cl)=C(/Cl)S(=O)Cc2ccc(C)cc2)cn1 (stereo unspecified),91.7% (active)
13,COc1ccc(CCNS(=O)(=O)c2ccc(C(=O)NCc3ccco3)cc2)cc1OC,-8.6% (inactive)
14,COC(=O)CSc1nccc(-c2cccs2)n1,8.1% (inactive)
15,CC(C)N(C(=O)CSc1nc(COc2ccccc2)nc2ccccc12)C(C)C,48.3% (active)
16,O=C(N/N=C/c1coc2ccccc2c1=O)c1cc2ccccc2o1,0.7% (inactive)
17,Cc1cc(C)n(-c2cc(Oc3ccccc3)ncn2)n1,-14.1% (inactive)
18,Nc1nonc1-n1nnc(C(=O)N/N=C/c2cc(Br)ccc2O)c1CSC1=NCCS1,54.3% (active)
19,O=C(Nc1ccccc1Cl)/C(Cl)=C(\Cl)S(=O)c1ccccc1 (stereo unspecified),93.8% (active)

# Reference: PubChem BioAssay AID1285 (Columbia University Molecular Screening Center, 2008)
